Among all 360,000 compounds or so, about 1,300 (0.36%) were called active. Rule as the data show it: active = inhibition above about 19%; inactive = the rest. Only a selection was taken, and actives are over-represented in it overall.

In this assay the test system is T-cell receptor (TCR). Put plainly: inhibitors of human TCR-CD3 interaction, primary screen, biochemical, fluorescence, TAMRA-labeled TCR probe (AID 651800).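 Also: recombinant mutant TCR 2C K166C tagged with TAMRA read by polarization; 0% = receptor in buffer alone and 100% = receptor with positive control.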 To be noted: at 9.4 µM, hits give high values.
As for `CC/C(=N\NC(=O)c1ccccc1O)c1c(O)n(Cc2ccccc2)c(=O)[nH]c1=O`, the inhibition is 28.9% (active).

As for `CCCCn1c(O)c(C(CC)=NCc2ccco2)c(=O)[nH]c1=O`, the inhibition was -3.64% (inactive). Under `CCCCCCN=C(CC)c1c(O)n(CCCC)c(=O)[nH]c1=O` stands 0.66% (inactive). Under `COc1ccc(NC(=O)c2cn(CCC#N)nc2-c2ccc([N+](=O)[O-])cc2)cc1` stands 6.55% (inactive). For `Cc1ccc(N(C)C(=O)Oc2cccc3ccc(C)nc23)cc1`, the inhibition was 1.25% (inactive).

Source of the values: PubChem BioAssay AID651800 (The Scripps Research Institute Molecular Screening Center, 2012).
